Only some compounds are listed: those with a hit (about 9.4% of all), similar ones and a draw of the others.
HttQ103 aggreg: reduces HttQ103-GFP aggregates in PC12 cells; Potency, µM (series often up to 46.1 µM), inactives show at the top dose activity change, negative = inhibition, actives largely listed as inhibitors; 220,000 compounds, 1.1% hits; AID 1688; PC12 HttQ103-GFP aggregates, Acumen cytometry, 40 h; note: potency is the fitted concentration of half-maximal effect; % is set by controls: 0 for no effect and ±100 for the full control effect; nearly all actives have a fitted effect of over 60% in size
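PC12 cells stably carrying ecdysone-inducible HTT exon 1 Q103–GFP were induced with tebufenozide (100 nM final) and treated with library compounds in titration. GFP aggregates in lysates were counted by laser scanning cytometry.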
IMPase cell inh: cell-permeable inhibitors of inositol monophosphatase (IMPase); CHO-M1 cells, IP1 accumulation, HTRF TR-FRET ratio; P97697; 120,000 tested, under 10 active; AID 901; inhibition (IP1 accumulation), % at 46.1 µM; active = well fitted curve in the direction sought with a large enough effect in the signal ratio, not every such curve was filed as active; inconclusive = small, poorly fitted or top-dose-only effect, or a change in a side signal; inactive = no such curve, though single readings can be large or run the other way; the % refers to the signal ratio;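 note: cells stimulated with carbachol in lithium chloride buffer; plate controls were DMSO basal wells for no effect and reference inhibitor wells for full effect; higher means more IMPase inhibition seen as more IP1 and lower FRET ratio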
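Carbachol-driven Gq signalling in CHO-M1 cells (2000/well) generates IP1. Compounds that block IMPase raise IP1 and so reduce the FRET signal from Eu-anti-IP1 and d2-IP1 after a 10 min room-temperature lysis.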
HPGD inh: blocks human HPGD enzyme activity | purified HPGD, NADH fluorescence kinetic, PGE2 substrate | AID 894 | P15428 | Potency, µM, inactives show at the top dose activity change, negative = inhibition, hits mostly inhibitors | 150,000 compounds, 4.3% hits; active = well fitted inhibition curve with a large enough effect, not every such curve was filed as active; inconclusive = small, poorly fitted or top-dose-only effect, or another doubt; inactive = no such curve, though single readings can be large or run the other way; note: potency is the fitted concentration of half-maximal effect; % is set by controls: 0 for no effect and ±100 for the full control effect
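NADH formation kinetics: reaction with 30 uM PGE2 and 1 mM NAD+ (final), 20 nM enzyme, Tris-HCl pH 8 with Tween 20, after 15 min compound preincubation at room temperature. Fluorescence change, last versus first of five reads.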
ALDH1A1 block: blocks purified human ALDH1A1 activity; AID 1030; Purified ALDH1A1, NADH fluorescence, propionaldehyde substrate; Potency, µM (series often up to 75.3 µM), inactives show top-dose activity, negative = inhibition, most hits filed as inhibitors; 220,000 compounds, 7.3% hits; active = well fitted inhibition curve with a large enough effect, not every such curve was filed as active; inconclusive = small, poorly fitted or top-dose-only effect, or another doubt; inactive = no such curve, though single readings can be large or run the other way;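 note: potency is the fitted concentration of half-maximal effect; plate controls were no enzyme wells and a reference inhibitor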
Target sequence (P00352 whole entry, looked up): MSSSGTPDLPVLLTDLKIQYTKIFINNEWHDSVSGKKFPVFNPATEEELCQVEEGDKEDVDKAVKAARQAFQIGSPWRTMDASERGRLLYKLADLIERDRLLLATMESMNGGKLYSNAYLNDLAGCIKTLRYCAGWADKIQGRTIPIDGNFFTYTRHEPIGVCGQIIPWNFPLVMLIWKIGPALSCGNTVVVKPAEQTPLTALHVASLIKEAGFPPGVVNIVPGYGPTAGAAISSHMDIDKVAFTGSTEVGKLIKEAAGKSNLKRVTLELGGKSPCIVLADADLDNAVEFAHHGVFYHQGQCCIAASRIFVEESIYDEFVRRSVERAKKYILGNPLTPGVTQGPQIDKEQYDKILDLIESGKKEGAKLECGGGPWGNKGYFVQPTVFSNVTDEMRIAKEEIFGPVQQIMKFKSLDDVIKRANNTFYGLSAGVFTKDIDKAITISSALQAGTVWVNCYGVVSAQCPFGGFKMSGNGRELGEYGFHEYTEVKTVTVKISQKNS
IMPase Li inh: IMPase inhibition in cells with lithium potentiation. CHO-M1 cells, IP1 TR-FRET (IP-One), carbachol + lithium. Potency, µM (highest dose often 59.4 µM), for the others: at the highest dose activity, negative = IMPase inhibition, most hits filed as inhibitors. 210,000 compounds, 0.35% hits. AID 1457;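 note: IP1 builds up when IMPase is blocked and the TR-FRET signal falls; potency is the fitted concentration of half-maximal effect; plate controls were basal vehicle for no effect and high inhibitor control for full effect; nearly all actives have a fitted effect of over 50% in size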
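CHO cells stably expressing M1 receptor (2000/well, cultured 16–30 h) treated 30 min at 37C with compound plus low lithium. Cytosolic IP1 by TR-FRET (665/620 ratio and 620 channel) after 10 min lysis; AC50 by Hill fit.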
HTT cytoprotect: protects HTT-Q103 PC12 cells, measured by ATP. Potency, µM (titrated, usually from 56.4 µM), without a hit: cytoprotection (ATP increase), hits mostly activators. AID 1471. PC12 HTT-Q103 induced, cytoprotection, ATP luminescence, 40 h. 230,000 compounds, 0.14% hits; note: potency is the fitted concentration of half-maximal effect; % of control where 0% means no effect; nearly all actives have a fitted effect of over 45% in size
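Readout: ATPlite luminescence (ATP level). Model: stable PC12, inducible Htt exon1 Q103-GFP. Inducer: tebufenozide, 100 nM final. Compounds: dose series. No G418 in medium.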
An asterisk follows results filed as active; [ ] = remark or other dose. Unless noted, calls come from the whole dose curve; as a rule, active = well fitted curve in the direction sought with a large enough effect; inconclusive = small, poorly fitted or top-dose-only effect, or another doubt; inactive = no such curve, though single readings can be large; an effect the other way counts as inactive or inconclusive.

For Nc1ccccc1C(=O)/C=C\c1ccc2c(c1)OCO2 the results were ALDH1A1 block 5%[13.5 µM] and HTT cytoprotect -56%[10 µM].
For C=CCOn1c(C)c(C(C)=O)c2c3no[n+]([O-])c3ccc21 the results were HttQ103 aggreg 22µM*, IMPase cell inh 17, HPGD inh -10%, ALDH1A1 block 8%, IMPase Li inh 8% and HTT cytoprotect 7%[10 µM].
CCOC(=O)CCc1c(C)nc(SCCN2CCCC2)c(C#N)c1C was read as HttQ103 aggreg 14%, IMPase cell inh 7, HPGD inh -5%, ALDH1A1 block -5%, IMPase Li inh 11%[38.3 µM] and HTT cytoprotect -9%.
`COc1ccccc1/C=N/NC(=O)CSc1cc(C)nc2ccccc12` gave HttQ103 aggreg 1%[9.22 µM], ALDH1A1 block inconclusive, IMPase Li inh 2% and HTT cytoprotect 12%[10 µM].
`O=C(c1ccncc1)N1N=C(C2CCCCC2)CC1(O)C(F)(F)F` (stereo not drawn) gave HttQ103 aggreg inconclusive, ALDH1A1 block 1%, IMPase Li inh 3% and HTT cytoprotect inconclusive.
`CC(=O)c1c(O)c2ccccc2n(C)c1=O` gave HttQ103 aggreg -8%, ALDH1A1 block inconclusive, IMPase Li inh -4% and HTT cytoprotect inconclusive.
N#CCCN(CCC#N)C(=O)c1ccc2c(c1)OCO2 was read as HttQ103 aggreg -2%, IMPase cell inh 0, HPGD inh -3%, ALDH1A1 block 13%, IMPase Li inh 20%[38.3 µM] and HTT cytoprotect -4%.
S=c1[nH]ncn1/N=C/c1ccc(Br)cc1 was read as HttQ103 aggreg -8%, IMPase cell inh 9, HPGD inh 22µM*, ALDH1A1 block 32µM*, IMPase Li inh -14%[38.3 µM] and HTT cytoprotect -17%.
`CC1CCN(C(=O)c2cc3ccccc3o2)CC1` gave HttQ103 aggreg 0%, IMPase cell inh 7, HPGD inh 11µM*, ALDH1A1 block inconclusive, IMPase Li inh 26%[38.3 µM] and HTT cytoprotect -51%[0.074 µM].
For O=C(c1ccc(Cl)cc1)c1nnc(-c2ccncc2)o1 the results were HttQ103 aggreg 0%, IMPase cell inh -3, HPGD inh -24%, ALDH1A1 block 6%, IMPase Li inh 10µM* and HTT cytoprotect 9%[10 µM].
O=S(=O)(c1ccccc1)c1nc(-c2ccco2)oc1NCCN1CCOCC1 was read as HttQ103 aggreg -4%, IMPase cell inh 5, HPGD inh -18%, ALDH1A1 block 14µM*, IMPase Li inh -2%[38.3 µM] and HTT cytoprotect -13%[10 µM].
CCN(CC)CCCNC(=O)c1cc(Sc2nnc(C)s2)nc2ccccc12 was read as HttQ103 aggreg inconclusive, HPGD inh 28µM*, ALDH1A1 block 2%, IMPase Li inh 2% and HTT cytoprotect -8%[10 µM].
`CCN1C(=O)[C@H]2[C@H]3[C@H](O)[C@H](O)C/C(=N/OCC(C)C)[C@H]3CC[C@@H]2C1=O` gave ALDH1A1 block 0%[13.5 µM] and HTT cytoprotect -33%[10 µM].
O=C(CSC1=NCCS1)Nc1ccccc1F was read as HttQ103 aggreg 3%, IMPase cell inh 0, HPGD inh 28µM*, ALDH1A1 block 8.9µM*, IMPase Li inh -14%[38.3 µM] and HTT cytoprotect 6%.
Cc1cccc(C)c1Nc1nc2ccccc2nc1NS(=O)(=O)c1ccccc1 was read as IMPase cell inh 6.
`O=C(Nc1ccc(N2CCOCC2)c(S(=O)(=O)Nc2ccc(Cl)cc2)c1)c1cnccn1` gave HttQ103 aggreg -15%[9.22 µM], ALDH1A1 block 2µM* and HTT cytoprotect 2%[10 µM].
`Cc1ccc2oc3c(c(=O)c2c1)C(c1ccc(F)cc1)N(CCCN1CCOCC1)C3=O` (stereo not drawn) gave HttQ103 aggreg inconclusive, IMPase cell inh -4, HPGD inh -25%, ALDH1A1 block 3.5µM*, IMPase Li inh -1%[38.3 µM] and HTT cytoprotect -32%.
Screening COc1ccc(C(=O)CCN2CCc3cc(OC)c(OC)cc3C2)cc1 returned HttQ103 aggreg inconclusive, ALDH1A1 block 0.22µM*, IMPase Li inh 2% and HTT cytoprotect -33%.

Screens deposited in PubChem by National Center for Advancing Translational Sciences (NCATS).
